Mtb FBA inh = Mtb FBA enzyme inhibitors, primary screen, biochemical, fluorescence, strain H37Rv. purified M. tuberculosis FBA, fluorescence read-out. hit rate 2.3% among 360,000. Fructose-bisphosphate aldolase (Mycobacterium tuberculosis (strain ATCC 25618 / H37Rv)), …. inhibition, % at 1 µM. AID 588726, 2011; in the data active = inhibition above about 27%;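 note: 0% = vehicle and 100% = reference inhibitor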
Rv3671c protease = Rv3671c serine protease inhibitors, primary screen, biochemical, fluorescence polarization, M. tuberculosis H37Rv. hit rate 0.048% among 320,000. inhibition, % at 5.96 µM. P9WHR9. AID 2606, 2010; in the data active = inhibition above about 38%;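 note: extracellular domain of Rv3671c used as enzyme; 0% = enzyme with DMSO and 100% = no enzyme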
Target sequence (P9WHR9 whole entry, looked up, the tested form may be a part): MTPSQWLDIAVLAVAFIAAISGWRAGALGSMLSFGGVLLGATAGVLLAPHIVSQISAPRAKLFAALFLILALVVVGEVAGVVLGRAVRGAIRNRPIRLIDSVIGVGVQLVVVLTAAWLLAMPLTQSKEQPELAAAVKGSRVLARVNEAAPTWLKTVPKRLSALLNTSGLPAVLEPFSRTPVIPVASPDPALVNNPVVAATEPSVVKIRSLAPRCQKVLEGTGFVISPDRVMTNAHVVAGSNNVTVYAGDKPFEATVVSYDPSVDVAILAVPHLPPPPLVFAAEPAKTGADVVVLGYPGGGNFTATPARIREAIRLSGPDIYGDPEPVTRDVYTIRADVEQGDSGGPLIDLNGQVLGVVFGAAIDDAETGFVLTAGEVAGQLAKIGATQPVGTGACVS
FadD28 FP inh = inhibitors of FadD28 bisubstrate probe binding, primary screen, biochemical, fluorescence polarization, single point. inhibition, % at 12.5 µM. hit rate 0.22% among 360,000. AID 588549, 2011; in the data active = inhibition above about 8.5%, passing the limit was not always enough; inconclusive = no clear call, values can overlap the other calls
GDH-TPI counter = GDH-TPI coupling enzyme inhibitors, primary screen, artefact control for M. tuberculosis FBA inhibitor project, biochemical, absorbance, full deck | GDH-TPI coupled enzyme counterscreen, NADH absorbance | inhibition, % at 4.8 µM | hit rate 1.2% among 360,000 | AID 588335, 2011; in the data active = inhibition above about 30%;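 note: 0% = DMSO wells and 100% = wells lacking the enzyme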
BioA inh = M. tuberculosis BioA enzyme inhibitors, primary screen, biochemical, plate reader, single point, HTS; 7,8-diaminopelargonic acid synthase BioA (Mycobacterium tuberculosis); purified M. tuberculosis BioA enzyme; inhibition, % at 9.99 µM; AID 602481, 2012; hit rate 0.096% among 360,000; in the data active = inhibition above about 40%; inconclusive = no clear call, values can overlap the other calls
Starred values were filed as active, the others as inactive; ? = inconclusive; nt = not tested or not shown; + = active, no number; ! = a repeat was not active. Sampled rows, rich in hits. Any-hit rate of the full collection: about 3%.

SMILES	Mtb FBA inh	Rv3671c protease	FadD28 FP inh	GDH-TPI counter	BioA inh
COCc1cc(=O)n2[nH]c(C)c(-c3ccc(Cl)cc3)c2n1	135*	nt	-2	8	1
O=C1c2cccc3cc([N+](=O)[O-])cc(c23)C(=O)N1/N=C/c1ccc(O)cc1O	-4	8	-17	56*	nt
Cc1noc(C)c1S(=O)(=O)Nc1ccc2c(c1)C(=O)N([C@@H](C)CO)C[C@@H](C)[C@@H](CN(C)Cc1ccc(Cl)c(Cl)c1)OCCCC[C@@H](C)O2	nt	nt	nt	nt	2
CC(=O)OC[C@H]1O[C@@H](Oc2cc3ccc(=O)oc3cc2OC(C)=O)[C@H](OC(C)=O)[C@@H](OC(C)=O)[C@@H]1OC(C)=O	+	nt	0	11	-1
O=C(NCc1ccc(Cl)cc1Cl)C1CC(=O)N(Cc2ccccc2)C1 (stereo unspecified)	0	-8	-4	-1	nt
O=C(C[C@H]1C[C@H]2c3cc(NS(=O)(=O)c4ccc(F)cc4)ccc3O[C@H]2[C@H](CO)O1)NCc1ccccc1F	nt	nt	nt	nt	-2
CCOC(=O)N1CCc2c(sc3nc4n(c(=O)c23)N=C(C)CS4)C1	10	-3	-1	31*	-1
CC(C)CC#Cc1cnc2c(c1)C(=O)N([C@H](C)CO)C[C@@H](C)[C@H](CN(C)Cc1ccccc1F)O2	nt	nt	nt	nt	-1
O=C(c1cnc2sccn2c1=O)N1CCCc2ccccc21	0	-3	0	32*	-1
Cn1c(NC(=O)c2ccccc2NC(=O)C(C)(C)C)nc2ccccc21	8	0	-3	34*	-5
CC(C)NC(=O)Nc1ccc2c(c1)C(=O)N([C@@H](C)CO)C[C@@H](C)[C@H](CN(C)Cc1ccc(C(=O)O)cc1)OCCCC[C@@H](C)O2	nt	nt	nt	nt	1
CCOC(=O)c1ccc(-c2ccc(/C=N/NC(=O)c3cncc(Br)c3)o2)cc1	2	-10	-2	-1	-2
C[C@@H]1CN([C@H](C)CO)C(=O)c2cccc(NC(=O)Nc3ccccc3)c2O[C@@H]1CN(C)S(=O)(=O)c1ccccc1	nt	nt	nt	nt	-3
Cc1ccc(S(=O)(=O)NCC(=O)OCc2cc(=O)oc3cc(C)ccc23)cc1	3	-1	-1	13	-2
C[C@@H]1CCCCO[C@@H](CN(C)S(=O)(=O)c2cn(C)cn2)[C@@H](C)CN([C@H](C)CO)C(=O)c2cc(NS(=O)(=O)c3ccc(Cl)cc3)ccc2O1	nt	nt	nt	nt	-6
N#C/C(=C\c1ccc(O)c([N+](=O)[O-])c1)C(=O)NCc1ccccc1	-12	2	2	44*	1
C[C@@H]1CN([C@H](C)CO)C(=O)Cc2cc(NC(=O)Nc3ccc(F)cc3)ccc2O[C@@H]1CN(C)Cc1ccncc1	nt	nt	nt	nt	0
COc1ccc(-c2[nH]c(-c3ccc4c(c3)OCO4)nc2-c2ccccc2)cc1	80*	17	-2	9	-1
CCC(CO)Nc1ccn2nc(-c3ccccc3)cc2n1 (stereo unspecified)	18	nt	0	3	-1
Nc1ccc2c(C(F)(F)F)cc(=O)oc2c1	63*	2	-3	16	0
O=C(c1ccc(F)cc1)C1CCN(C(=O)Nc2ccc(F)cc2F)CC1	1	-2	-2	-5	1
CCN1CCN(Cc2ccc(NC(=O)c3cc(NC(=O)C(=O)c4c[nH]c5ccccc45)cc(OC)c3)cc2C(F)(F)F)CC1	3	-155	66*!	19	-1
COc1ccc(/C=C/C(=O)NC(=S)NNC(=O)c2cc(OC)c(OC)c(OC)c2)cc1OC	0	8	-4	51*	-2
Cc1c(OCC(=O)NC(Cc2ccc(Cl)cc2)C(=O)O)ccc2c3c(c(=O)oc12)CCC3 (stereo unspecified)	6	-6	-7	7	7
c1cncc(-c2nnc(-c3ccco3)o2)c1	114*	6	-3	-2	4
SMILES	Mtb FBA inh	Rv3671c protease	FadD28 FP inh	GDH-TPI counter	BioA inh
CC1(C)CC(=O)C(C=Nc2ccccc2C(=O)O)=C(O)C1	13	-5	0	42*	-2
C/C(=N\NC(=O)c1ccc([N+](=O)[O-])cc1)c1cc2ccccc2oc1=O	-1	-2	0	32*	-1
CC1(C)CC(=O)c2cc(OCC(=O)N3CCN(c4ccccc4F)CC3)ccc2O1	18	-2	2	7	2
O=C(NCCN1CCOCC1)c1cc2c(=O)n3ccccc3nc2n1Cc1ccccc1	+	-3	-2	16	0
Cc1onc(-c2c(F)cccc2Cl)c1C(=O)OCN1C(=O)c2ccccc2C1=O	-8	2	-5	-3	0
CCn1c(NCCO)nc2c(c1=O)C(C)(CC)Cc1ccccc1-2 (stereo unspecified)	159*	5	-5	19	nt
COc1ccc(Nc2c(-c3ccco3)nc3cccc(C)n23)cc1	3	8	-2	-4	-1
CN1C(=O)C(=Cc2ccccc2Oc2ccc(Cl)cc2)C(=O)N(C)C1=O	131*	-3	0	2	nt
Cn1cnc(S(=O)(=O)N2CC[C@@H]3[C@@H](CO)Nc4ccc(-c5ccccc5F)cc4[C@@H]32)c1	nt	nt	nt	nt	2
CCCC#Cc1ccc([C@H]2[C@@H](CO)N3CCCCN(CC4CCOCC4)C[C@H]23)cc1	nt	nt	nt	nt	5
O=C(O)CC1S/C(=N/N=C/c2ccc(-c3ccc(Cl)cc3[N+](=O)[O-])o2)NC1=O (stereo unspecified)	-3	-23	6	33*	nt
COCc1c(C(=O)N/N=C/c2ccc(C)o2)nnn1-c1nonc1N	-3	-1	-5	38*	-1
N=c1c(C(=O)NC2CCCC2)cc2c(=O)n3ccccc3nc2n1Cc1ccccc1	146*	-4	-3	0	3
O=S(=O)(N[C@@H]1CC[C@H](CCn2cc(-c3ccc(F)cc3)nn2)O[C@H]1CO)c1ccccc1F	nt	nt	nt	nt	7
Cc1coc2c(C)c3oc(=O)c(CCC(=O)N4C[C@H]5C[C@@H](C4)c4cccc(=O)n4C5)c(C)c3cc12	21	-2	-5	27	1
CC1(C)SC(=S)N(/N=C/c2ccc(O)cc2)C1N(O)C(=O)Nc1ccc([N+](=O)[O-])cc1 (stereo unspecified)	-1	-45	-2	35*	-4
CCCCn1c(-c2cccs2)nc2nc3ccccc3nc21	+	4	-7	23	1
O=C1C[C@@H](c2ccc(O[C@@H]3O[C@H](CO)[C@@H](O)[C@H](O)[C@H]3O)cc2)Oc2cc(O)ccc21	1	4	0	34*	0
CCN(CC)S(=O)(=O)c1ccc(N/N=C(\C)c2cccnc2)nc1	1	8	0	35*	-1
C[C@@H]1CN([C@@H](C)CO)C(=O)Cc2cc(NC(=O)Nc3ccccc3)ccc2O[C@H]1CN(C)C(=O)NC1CCCCC1	nt	nt	nt	nt	-2
COC(=O)c1ccc(S(=O)(=O)c2ccc(Cl)cc2)c(N)c1	115*	-9	nt	3	0
NC(=S)c1cc2cc(Br)ccc2oc1=O	-1	2	0	5	nt

High-throughput results as filed in PubChem BioAssay.
